High-throughput results as filed in PubChem.
ELG1 repair inh – inhibitors of ELG1-dependent DNA repair in HEK293T cells. 330,000 compounds, 2.3% hits. Potency, µM (doses to about 46.1 µM), for inactives: at the top dose activity change, negative = inhibition, most hits filed as inhibitors. AID 504467. HEK293T ELG1-luciferase reporter, luminescence, 16 h; DNA damage induced by 5-fluorouridine; note: % is set by controls: 0 for no effect and ±100 for the full control effect; nearly all actives have a fitted effect of over 55% in size
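Quantitative HTS, concentration-response format. 2,000 cells/well co-treated with 5-fluorouridine and compound, 16 hr in 5% CO2 at 37 °C; ONE-Glo luminescence read after 30 min.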
KB-3-1 cytotox – kills parental KB-3-1 adenocarcinoma cells; KB-3-1 viability, CellTiter-Glo ATP luminescence, 72 h; Potency, µM (titrated, usually from 46.1 µM), most hits filed as cytotoxic; 400,000 compounds, 1.4% hits; AID 1347075; note: % is set by controls: 0 for no effect and ±100 for the full control effect; nearly all actives have a fitted effect of over 60% in size
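Viability of parental KB-3-1 cells, measured by CellTiter-Glo luminescence, followed a 72 h incubation at 37 °C with pinned compounds in phenol-red-free DMEM containing 10% FBS.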
SW480 rereplic – DNA re-replication induction in SW480 cells; Potency, µM (series often up to 46.1 µM), for the others: top-dose re-replication activation, actives largely listed as activators; 340,000 compounds, 1.8% hits; SW480 DNA re-replication, Hoechst DNA content imaging, 48 h; note: % of control where 0% means no effect; nearly all actives have a fitted effect of over 55% in size
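DNA re-replication was detected as more nuclei of elevated Hoechst intensity after 48 hr exposure to compound (23 nL pinned per well of 250 cells).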
KB-V1 cytotox – KB-V1 MDR subline cytotoxicity; KB-V1 MDR cells viability, CellTiter-Glo, 72 h; 400,000 compounds, 3.4% hits; AID 1347076; Potency, µM (top dose mostly 46.1 µM), actives largely listed as cytotoxic; note: % is set by controls: 0 for no effect and ±100 for the full control effect; nearly all actives have a fitted effect of over 60% in size
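Luminescent ATP read-out (CellTiter-Glo, 10 min) measures survival of drug-selected KB-V1 MDR cells after 72 h, 37 degrees C compound exposure. Medium: phenol-red-free DMEM, 10% FBS. Values from fitted concentration-response curves.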
MCF10A rerep – DNA re-replication induction in MCF 10a cells; 350,000 compounds, 2.9% hits; MCF 10A DNA re-replication, Hoechst nuclear intensity, 48 h; Potency, µM (series often up to 46.1 µM), inactives show top-dose activity, positive = re-replication, most hits filed as activators; note: % of control where 0% means no effect; nearly all actives have a fitted effect of over 50% in size
Starred values were filed as active, the others as inactive; i = inactive; u = inconclusive; x = no result given; [ ] = remark or other dose. The list is not random: actives were taken first. Their share in the collection is about 8.1%. Calls come from the whole dose curve; as a rule, active = well fitted curve in the direction sought with a large enough effect; inconclusive = small, poorly fitted or top-dose-only effect, or another doubt; inactive = no such curve, though single readings can be large; an effect the other way counts as inactive or inconclusive. Potency is the fitted concentration of half-maximal effect.

SMILES	ELG1 repair inh	KB-3-1 cytotox	SW480 rereplic	KB-V1 cytotox	MCF10A rerep
COc1ccc(CCN(C(=O)Cn2nnc3ccccc32)C(C(=O)NCC2CCCO2)c2ccncc2)cc1OC (stereo not drawn)	-8%	i	-5%	i	2%
O=C(Cn1cc(S(=O)(=O)N2CCCC2)c(S(=O)(=O)N2CCCC2)c1)Nc1ccc(F)cc1	x	i	x	u	x
CCc1ccc(/C=N/n2c(C)cc(C)c(C#N)c2=O)cc1	12%	i	-52%	9.2µM*	16%
CCOC(=O)c1cc2c(C)n(-c3ccc(OCC)cc3)c(C)c2ccc1=O	-19%	u	3%	2.6µM*	25%
COc1cc(S(=O)(=O)N2CCCC3(CCCCC3)C2)ccc1-n1cnnn1	u	i	-4%	21µM*	-4%
Cc1onc(-c2ccccc2)c1-c1csc(N/N=C/c2ccccc2)n1	u	i	-4%	i	7%
CC(Sc1nc2ccccc2c(=O)n1CC1CCCO1)C(=O)NC(C)c1ccccc1 (stereo not drawn)	5%	i	-4%	i	0%
C=CCN1CCN(C(c2ccc(Cl)cc2)c2nnnn2CCc2ccc(OC)c(OC)c2)CC1 (stereo not drawn)	6%	i	0%[9.22 µM]	i	-2%
Cc1cc(CN(C)Cc2cn(C)nc2-c2ccc(Oc3ccccc3)cc2)on1	u	i	0%	9.2µM*	4%
CC1CCCCN1C(=O)CSc1nnc(-c2cccnc2)n1C1CCCCC1 (stereo not drawn)	-4%	i	-1%	15µM*	0%
CCCC1=Nc2cc(C(=O)NCCc3ccc(OCC)cc3)ccc2Sc2ccccc21	x	u	x	i	x
CN(C)c1ccc(C#Cc2ccc3cc(CCO)oc(=O)c3c2)cc1	u	i	u	i	12µM*
Cc1cccc(-c2ncc(S(=O)(=O)C(C)(C)C)c(N)n2)c1	u	i	-12%	i	-3%
COc1ccc(C(C(=O)NCc2ccccc2)N(Cc2ccco2)C(=O)c2snc(C(N)=O)c2N)cc1 (stereo not drawn)	21µM*	i	0%	u	2%
Cc1cccc2cc(/C=N/Nc3ccc(C(=O)O)cc3)c(Cl)nc12	u	i	17%	i	3.7µM*
CCOC(=O)C1CCCN(CC(=O)Nc2c(C(=O)OC)[nH]c3ccc(Cl)cc23)C1 (stereo not drawn)	21µM*	i	4%	i	13%
CCOc1ccc2nc(NC(=O)c3ccco3)sc2c1	u	i	7%	u	-11%
COc1ccc(C(=O)C2CCN(C(=S)NCCc3ccc(OC)c(OC)c3)CC2)cc1	21µM*	i	0%	i	-21%
Cc1nn(CC(O)COc2ccc3c(c2)CCC3)c(C)c1C (stereo not drawn)	9%	i	20%	i	16%
CCC(=O)N1CCN(c2ccc(NC(=O)COc3ccc(C)cc3C)cc2)CC1	-9%	i	0%	i	13%
COC(=O)c1ccc2c(c1)C(=O)/C(=C/c1ccc(C)cc1)O2	u	i	82%	i	19%
Cc1cc(N2CCOCC2)nc2ccc(NC(=O)CCC(=O)N3CCN(c4cccc(C(F)(F)F)c4)CC3)cc12	u	u	19%	u	15µM*
COc1cccc(NC(=O)N(Cc2cn(C)c3ccccc23)C2CCCCC2)c1	x	i	x	i	x
N=c1c(C(=O)NC2CCCCC2)cc2c(=O)n3ccccc3nc2n1Cc1ccc(F)cc1	8.2µM*	i	u	i	u
CCOC(=O)N1CCC(NC(=O)CN(c2ccc(C(C)C)cc2)S(=O)(=O)c2c(C)nn(C)c2C)CC1	2%	u	-1%	i	6%
SMILES	ELG1 repair inh	KB-3-1 cytotox	SW480 rereplic	KB-V1 cytotox	MCF10A rerep
Cc1nc2ccccc2c(=O)n1/N=C/c1ccc(O)cc1O	-15%	i	-2%	i	-25%
Cc1ccc2nc3c(cc2c1)c(NC(=O)c1ccco1)nn3CC(C)C	u	i	u	i	12%
CCC(CC)NCC(O)COc1ccc(Br)cc1 (stereo not drawn)	0%	i	-2%	u	0%
Oc1ccc(Nc2ncnc3c2oc2ccccc23)cc1	u	i	6%	i	21%
O=C(Nc1ccc2oc(=O)ccc2c1)c1ccc2ccccc2c1	u	i	-3%	i	0%
COc1cc(/C=N\NC(=O)CNC(=O)C2COc3ccccc3O2)ccc1O (stereo not drawn)	0%	i	-8%	i	-12%
O=C(Nc1ccccc1N1CCOCC1)c1ccc(Cl)c(S(=O)(=O)NCc2ccco2)c1	16µM*	i	-5%	i	12%
Cc1csc(SCC(=O)NC23CC4CC(CC(C4)C2)C3)n1	13%	i	-3%	i	u
CCc1cc(C(=O)NCC(c2ccco2)N2CCCCC2)sc1C (stereo not drawn)	8%	i	2%	i	15%
C=C1CCC[C@]2(C)C[C@H]3OC(=O)C(CNCC(C)C)[C@H]3CC12 (stereo partly drawn)	5%	i	u	i	-10%
Cc1cc(Nc2cccc(Br)c2)n2c(nc3ccccc32)c1C#N	x	8.2µM*	x	u	x
CCOC(=O)/C(C#N)=C/c1ccc(OCC(=O)Nc2ccc(C)c(C)c2)c(OC)c1	3%	i	-5%	i	0%
Cc1cc(C)n(Cc2ccc(NC(=O)c3nn(C)cc3[N+](=O)[O-])cc2)n1	u	i	2.9µM*	u	2.3µM*
CCNc1nc(-c2sc(NC(=O)C(C)(C)C)nc2C)c(-n2cc(-c3ccccc3)nn2)s1	x	u	x	18µM*	x
NC(Cc1ccc(C(F)(F)F)cc1)c1csc(Nc2nncc3ccccc23)n1 (stereo not drawn)	x	u	x	16µM*	x
Cn1c(=O)oc2cc(S(=O)(=O)NCCC(=O)NCCc3ccc(Cl)cc3)ccc21	-11%	16µM*	7%	i	4%
COc1cccc(-c2cc(C(=O)N3CC4(C)CC3CC(C)(C)C4)no2)c1 (stereo not drawn)	u	i	0%	15µM*	u
COCC1CCCN(Cc2cn(Cc3ccccc3)nc2-c2cc3ccccc3o2)C1 (stereo not drawn)	-12%	u	u	i	4%
Cc1ccc(-c2cn(-c3ccc(OC(F)F)cc3)c3[n+]2CCCCC3)cc1	9.2µM*	i	-1%	i	5%
COc1ccc(NC(=O)c2cc3c([nH]c4ccccc43)c(C)n2)cc1	-19%	i	-6%	i	27%
Cn1cc(/C=C/c2cc[n+](C)cc2)c2cc(F)ccc21	u	i	u	i	u
CCN(CC)C(=O)[C@H]1C[C@H](CC(=O)NCc2ccco2)C(=O)N2CCc3c([nH]c4cc(-c5ccco5)ccc34)[C@]12C	18µM*	i	1%	i	u
